From ChEMBL document CHEMBL1157539, “Thousands of chemical starting points for antimalarial lead identification” (Nature, 2010)

Legend:
Assay type in all cases: functional
[1] = test system: Plasmodium falciparum; experiment: GSK_TCMDC: Inhibition of Plasmodium falciparum 3D7 in whole red blood cells, using parasite LDH activity as an index of growth. Test compounds present at 2uM
[2] = test system: Plasmodium falciparum; experiment: GSK_TCMDC: Inhibition of Plasmodium falciparum Dd2 in whole red blood cells, using parasite LDH activity as an index of growth. Test compounds present at 2uM
[3] = test system: HepG2; experiment: GSK_TCMDC: Percent inhibition of human HepG2 cell line. Test compounds present at 10uM.

Row | Compound | Inhibition [1] [%] | Inhibition [2] [%] | Inhibition [3] [%]
1 | CC(C)CNCc1cccc(-c2ccccc2CNC2CCN(Cc3ccccc3)CC2)c1.O=C(O)C(F)(F)F | 100 | 39 | 25
2 | CCC1(C)CC(CCNCc2ccccc2O)(c2ccccc2OC)CCO1.Cl (configuration not stated) | 94 | 93 | 10
3 | O=C(c1cc(-c2ccccc2)n[nH]1)N1CCN(S(=O)(=O)c2ccc(Cl)s2)CC1 | 88 | 81 | 9
4 | CC(C)(C)c1ccc(CN2CCCCC(NC(=O)c3cc(-c4ccccc4F)cs3)C2)cc1.O=C(O)C(F)(F)F (configuration not stated) | 100 | 99 | 6
5 | CCOC(=O)c1ccc(N2CCCCC2)c(NC(=O)C(Cl)(Cl)Cl)c1 | 96 | 97 | 11
6 | Cl.O=C(C=Cc1cccs1)N(CCCn1ccnc1)c1nc2ccc(F)cc2s1 | 98 | 28 | 0
7 | Cc1nnsc1C(=O)Nc1cccc(-c2ccc(-c3nc4ccccc4[nH]3)cc2)c1 | 100 | 58 | 48
8 | C=C1C(C(=O)OCC)=CN(CC)c2cc(O[C@@H]3CCN(C(=O)OC(C)(C)C)C3)ccc21 | 97 | 94 | 13
9 | CN1CCN(c2ccc(CNc3ccc4ncc(-c5ccc(OC(F)(F)F)cc5)n4n3)cc2)CC1 | 94 | 87 | 13
10 | Cc1ccc(O)cc1Nc1ccnc2ccc(-c3cccc(CN(C)C)c3)cc12 | 100 | 99 | 0
11 | COc1cc(-c2cc3cc(Cl)c(Cl)cc3[nH]2)ccc1C(=O)NC1CCN(Cc2ccccc2)CC1.O=C(O)C(F)(F)F | 100 | 100 | 12
12 | O=C(O)C(F)(F)F.Oc1ccc(CCNc2nc(NCCCOc3cc(CN4CCCCC4)ccc3F)nc(N3CCNCC3)n2)cc1 | 100 | 0 | 30
13 | CCN1CCN(c2ccc(Nc3c4ccccc4nc4ccccc34)cc2)CC1 | 99 | 100 | 24
14 | Cl.O=c1cc(NCCCNCc2csc(Br)c2Sc2ccc(Cl)cc2)[nH]c2ccccc12 | 95 | 83 | 5
15 | COc1ccc(NS(=O)(=O)c2ccc(C(=O)Nc3ccc(C(F)(F)F)cc3)cc2)cc1N1CCN(CC2CC2)CC1.O=C(O)C(F)(F)F | 92 | 0 | 15
16 | COc1cc(C2NCC3(CCOCC3)c3cc4c(cc32)OCCO4)cc(OC)c1OC.Cl (configuration not stated) | 95 | 2 | 24
17 | COc1ccc(C(=O)NCc2ccc(N)nc2C)cc1Nc1ncc(-c2cccc(N(C)C)c2)cn1 | 89 | 68 | 9
18 | O=C(/C=C/c1ccsc1)N1CCC(CCN2CCC(c3c[nH]c4ccccc34)CC2)CC1 | 88 | 24 | 37
19 | CC(=O)c1ccc(-n2ccnc2)cc1 | 92 | 0 | 0
20 | COc1ccc(-n2cc(C(=O)c3cc(Br)ccc3O)cc(C#N)c2=O)cc1Cl | 99 | 23 | 29

Row | Compound | Inhibition [1] [%] | Inhibition [2] [%] | Inhibition [3] [%]
21 | CCCNC(=O)C1Cc2c([nH]c3ccc(Br)cc23)C2(CCN(CCc3ccccc3)CC2)N1 (configuration not stated) | 99 | 49 | 16
22 | Cc1cccc2nc(-c3ccc(-c4ccc(CNCc5ccc(CN)cc5)cc4)cc3)[nH]c12.O=C(O)C(F)(F)F | 100 | 46 | 14
23 | Cl.O=C1CSc2ccc(CNC3CCN(CCc4c(F)cnc5ccc(F)cc45)CC3)nc2N1 | 97 | 16 | 13
24 | COc1ccc(NS(=O)(=O)c2cc(NC(=O)Cn3ccccc3=O)ccc2N2CCCCC2)cc1 | 92 | 83 | 20
25 | Cc1cc(CN2CCC(N3CC(c4ccccc4)(c4ccccc4)OCC3=O)C2)ccc1O.O=C(O)C(F)(F)F (configuration not stated) | 89 | 52 | 3
26 | CNCc1ccc(-c2cccc(CNCc3ccc(-c4ccccc4)cc3)c2)c(C(=O)OC)c1.O=C(O)C(F)(F)F | 92 | 19 | 25
27 | COc1ccc(-c2cccc(CNC3CCN(C)CC3)c2)cc1S(=O)(=O)NCc1ccccc1.O=C(O)C(F)(F)F | 90 | 22 | 18
28 | O=C(NC1CCC(N2CCC(c3ccccc3C(F)(F)F)CC2)CC1)c1cc2ccccc2[nH]1 (configuration not stated) | 100 | 98 | 80
29 | O=C(/C=C/c1ccc(Cl)c(Cl)c1)NCCCCCN1CCC(C(=O)Nc2ccc(Cl)cc2)CC1 | 100 | 0 | 42
30 | O=C(Nc1ccc(F)cc1)NC1CCN(CCCCCNC(=O)C2CC2c2ccc(Cl)c(Cl)c2)CC1 (configuration not stated) | 100 | 20 | 46
31 | O=C(O)C(F)(F)F.c1ccc2[nH]c(-c3ccc(-c4ccc(CN5CCCCC5)cc4)cc3)nc2c1 | 99 | 100 | 27
32 | COC(=O)c1cccc(CNCc2cccc(-c3csc(-c4nc5ccccc5[nH]4)c3)c2)c1.O=C(O)C(F)(F)F | 100 | 44 | 0
33 | CCCNc1ccc(-c2cc(C(N)=O)c3[nH]cc(C4CCN(S(=O)(=O)CC)CC4)c3c2)cn1.O=C(O)C(F)(F)F | 99 | 42 | 6
34 | CS(=O)(=O)c1cccc(-c2cnc3[nH]cc(-c4ccc(C(=O)O)cc4)c3c2)c1 | 99 | 100 | 6
35 | Cc1ccc(-n2nc3ccc(NC(=O)c4ccc([N+](=O)[O-])o4)cc3n2)cc1C | 94 | 95 | 20
36 | Cc1ccc(N2C(N)=NC(N)=NC2c2ccccc2)cc1.Cl (configuration not stated) | 94 | 1 | 11
37 | CCNc1cc(C)nc(Nc2ccc(NC(=O)c3ccccc3Br)cc2)n1 | 100 | 56 | 46
38 | CC(C)c1ccc(O)cc1Nc1ccnc2ccc(C(F)(F)F)cc12 | 97 | 90 | 6
39 | CCCNCc1ccc(-c2ccc(CN(CCOC)C(=O)[C@H]3CCCO3)cc2)nc1.O=C(O)C(F)(F)F | 98 | 6 | 1
40 | O=C1CCCC1Sc1nc2ccccc2c(=O)n1-c1ccc(Cl)c(Cl)c1 (configuration not stated) | 97 | 42 | 10

Row | Compound | Inhibition [1] [%] | Inhibition [2] [%] | Inhibition [3] [%]
41 | CN1CCCN(Cc2ccc(-c3cccc(NC(=O)c4ccc(F)cc4)c3)cc2)CC1.O=C(O)C(F)(F)F | 89 | 8 | 29
42 | COc1cc2nc(Nc3ccc(N4CCOCC4)cc3)nc(N)c2cc1OC.Cl | 95 | 10 | 8
43 | CC(=O)Nc1cccc(-c2cn(-c3ccc(OCc4cccc(F)c4)c(Cl)c3)c3ncncc23)c1 | 100 | 66 | 7
44 | O=C(Nc1ccc2c(c1)CCN2C1CCN(Cc2cccc(C(F)(F)F)c2)C1)c1ccco1 (configuration not stated) | 95 | 92 | 4
45 | O=C(NC1CCCC1)c1cc2c(=O)n3ccccc3nc2[nH]/c1=N/CCc1ccccc1 | 100 | 61 | 19
46 | Cc1cc(-c2cccc(CNC3CCN(C)CC3)c2)ccc1S(=O)(=O)NC1CCC1.O=C(O)C(F)(F)F | 100 | 96 | 33
47 | Cc1cc(NCCC(=O)NCCc2ccccc2)nc(NCCc2ccc(F)cc2)n1.O=C(O)C(F)(F)F | 92 | 7 | 0
48 | Cc1cc(NC(=O)Nc2ccc3ncccc3c2)c2ccccc2n1 | 93 | 27 | 6
49 | COc1ccc2c(=NN=Cc3ccc(F)cc3)cc(C)[nH]c2c1 | 100 | 99 | 4
50 | CCCCN1CCN(CC(O)CNC(=O)Nc2ccc(Cl)cc2)CC1.O=C(O)C(F)(F)F (configuration not stated) | 100 | 99 | 17
51 | COc1cccc(C(=O)Nc2ccc(Oc3ccc(Cl)cc3)cc2)c1 | 92 | 0 | 33
52 | CCCC(C)Nc1nc(C)cc(NCCC(=O)Nc2ccc(OC)cc2)n1.O=C(O)C(F)(F)F (configuration not stated) | 97 | 2 | 12
53 | CC(C)CNC(=O)c1cncc(-c2ccc(CNC3Cc4ccccc4C3)cc2)c1.O=C(O)C(F)(F)F | 99 | 37 | 5
54 | Cc1ccc(C(=O)NC2CCN(CCNC(=O)Nc3cc(C)nc4ccccc34)CC2)cc1 | 98 | 76 | 0
55 | COc1ccc2nc(C)cc(Nc3ccc(N4CCN(C)CC4)cc3)c2c1 | 100 | 3 | 1
56 | COc1cc(C(=O)NC2CC(C)(C)N(C)C(C)(C)C2)ccc1-c1nc2cc(Cl)c(Cl)cc2[nH]1 | 100 | 99 | 69
57 | COc1cccc(CCc2cccc(CNC(C)=O)c2)c1 | 88 | 0 | 2
58 | O=C(Nc1ccc(Cl)cc1)c1cccc(S(=O)(=O)NC2CCN(CC3CCCCC3)CC2)c1.O=C(O)C(F)(F)F | 92 | 11 | 67
59 | CC1(C)CC(NCCCCCCCOc2ccc(OCc3ccccc3)cc2)CC(C)(C)N1.Cl | 100 | 73 | 99
